From the supplement of paper PMC11732987, “Enantioselective OTUD7B fragment discovery through chemoproteomics screening and high-throughput optimisation” (Communications Chemistry, 2025)

How the values were obtained:
Experiment in all cases: log2 ratio of Biotin-Ahx-Ub-VS probe labelling (fragment/DMSO); higher = less target engagement (more negative = stronger competition), active = hit call of the paper (q ≤ 0.05, log2 ratio ≤ -1)
Details in all cases: compound concentration: 200 uM; treatment time: 3 h
OTUD6B = target: T1, OTUD6B (UniProt Q8N6M0)
T1 sequence (whole entry): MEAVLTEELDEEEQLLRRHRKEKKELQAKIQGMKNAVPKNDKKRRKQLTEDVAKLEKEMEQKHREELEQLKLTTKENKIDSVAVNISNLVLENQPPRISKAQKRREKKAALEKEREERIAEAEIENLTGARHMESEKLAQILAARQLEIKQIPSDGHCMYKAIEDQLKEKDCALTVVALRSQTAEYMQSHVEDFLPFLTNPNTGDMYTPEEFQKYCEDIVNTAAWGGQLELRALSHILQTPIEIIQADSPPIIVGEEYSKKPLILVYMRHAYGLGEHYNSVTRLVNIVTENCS
Summary of the method: (§1)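 Fragment (200 µM) or vehicle was incubated for 3 h with triplicate HEK293T lysate samples of 495 µg, which were then treated with Biotin-Ahx-Ub-VS at 0.5 µM final for 1 h. Labelled DUBs were enriched on NeutrAvidin, digested with LysC and trypsin, and analysed by diaPASEF LC-MS/MS. Values are average log2 fragment/vehicle ratios from an unpaired t-test on global-median-normalised Spectronaut label-free quantities, using proteins with ≥2 unique peptides.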

OTUD7B = target: T2, OTUD7B (UniProt Q6GQQ9)
T2 sequence (whole entry): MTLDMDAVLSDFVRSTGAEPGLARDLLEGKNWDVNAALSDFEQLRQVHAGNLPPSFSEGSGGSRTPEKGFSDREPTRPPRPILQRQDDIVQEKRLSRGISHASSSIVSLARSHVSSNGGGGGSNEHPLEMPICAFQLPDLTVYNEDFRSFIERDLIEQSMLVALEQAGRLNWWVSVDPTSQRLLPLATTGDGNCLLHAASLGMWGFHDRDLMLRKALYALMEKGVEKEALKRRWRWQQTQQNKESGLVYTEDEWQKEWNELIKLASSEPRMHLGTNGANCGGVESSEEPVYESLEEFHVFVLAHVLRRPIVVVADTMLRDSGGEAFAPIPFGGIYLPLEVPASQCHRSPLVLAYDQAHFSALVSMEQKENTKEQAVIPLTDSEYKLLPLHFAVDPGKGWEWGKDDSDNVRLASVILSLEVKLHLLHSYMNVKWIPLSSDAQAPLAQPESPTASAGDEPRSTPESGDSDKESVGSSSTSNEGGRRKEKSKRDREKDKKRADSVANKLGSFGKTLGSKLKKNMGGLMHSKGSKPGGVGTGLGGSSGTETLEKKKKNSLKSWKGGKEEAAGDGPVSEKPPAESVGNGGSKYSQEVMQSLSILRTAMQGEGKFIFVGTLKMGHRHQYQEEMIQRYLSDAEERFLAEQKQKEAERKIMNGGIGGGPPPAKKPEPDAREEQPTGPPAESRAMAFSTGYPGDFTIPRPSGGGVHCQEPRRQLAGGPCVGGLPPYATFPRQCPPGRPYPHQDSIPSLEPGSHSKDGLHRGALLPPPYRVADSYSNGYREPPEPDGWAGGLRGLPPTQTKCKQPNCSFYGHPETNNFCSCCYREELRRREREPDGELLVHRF
Summary of the method: as §1

PRPF8 = PRPF8 (UniProt Q6P2Q9)
Summary of the method: as §1

PSMD7 = target: T3, PSMD7 (UniProt P51665)
T3 sequence (whole entry): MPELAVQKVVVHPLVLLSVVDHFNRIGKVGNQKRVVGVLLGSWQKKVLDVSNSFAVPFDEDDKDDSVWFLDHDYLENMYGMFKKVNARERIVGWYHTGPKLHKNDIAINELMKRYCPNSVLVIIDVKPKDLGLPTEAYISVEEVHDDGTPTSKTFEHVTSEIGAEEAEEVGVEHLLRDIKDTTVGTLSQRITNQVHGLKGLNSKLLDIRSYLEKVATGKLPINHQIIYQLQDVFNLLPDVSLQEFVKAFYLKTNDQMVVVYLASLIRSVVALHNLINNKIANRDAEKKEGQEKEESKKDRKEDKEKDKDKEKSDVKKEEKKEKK
Summary of the method: as §1

UCHL1 = UCHL1 (UniProt P09936)
Summary of the method: as §1

UCHL3 = target: T4, UCHL3 (UniProt P15374)
T4 sequence (whole entry): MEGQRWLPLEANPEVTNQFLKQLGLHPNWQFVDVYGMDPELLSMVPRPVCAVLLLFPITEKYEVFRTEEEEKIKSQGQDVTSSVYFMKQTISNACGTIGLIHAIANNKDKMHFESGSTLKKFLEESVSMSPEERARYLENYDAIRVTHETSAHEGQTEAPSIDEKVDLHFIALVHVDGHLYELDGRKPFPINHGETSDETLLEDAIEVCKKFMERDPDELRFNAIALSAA
Summary of the method: as §1

UCHL5 = target: T5, UCHL5 (UniProt Q9Y5K5)
T5 sequence (whole entry): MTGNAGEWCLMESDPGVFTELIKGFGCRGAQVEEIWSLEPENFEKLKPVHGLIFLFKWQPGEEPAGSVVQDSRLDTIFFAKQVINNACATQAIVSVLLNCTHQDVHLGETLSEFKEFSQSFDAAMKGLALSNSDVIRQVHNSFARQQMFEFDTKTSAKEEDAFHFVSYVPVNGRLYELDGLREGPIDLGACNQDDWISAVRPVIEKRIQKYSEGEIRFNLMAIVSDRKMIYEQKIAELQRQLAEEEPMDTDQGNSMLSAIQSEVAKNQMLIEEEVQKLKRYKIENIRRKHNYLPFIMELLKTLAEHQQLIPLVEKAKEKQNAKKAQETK
Summary of the method: as §1

USP10 = USP10 (UniProt Q14694)
Summary of the method: as §1

USP15 = target: T6, USP15 (UniProt Q9Y4E8)
T6 sequence (whole entry): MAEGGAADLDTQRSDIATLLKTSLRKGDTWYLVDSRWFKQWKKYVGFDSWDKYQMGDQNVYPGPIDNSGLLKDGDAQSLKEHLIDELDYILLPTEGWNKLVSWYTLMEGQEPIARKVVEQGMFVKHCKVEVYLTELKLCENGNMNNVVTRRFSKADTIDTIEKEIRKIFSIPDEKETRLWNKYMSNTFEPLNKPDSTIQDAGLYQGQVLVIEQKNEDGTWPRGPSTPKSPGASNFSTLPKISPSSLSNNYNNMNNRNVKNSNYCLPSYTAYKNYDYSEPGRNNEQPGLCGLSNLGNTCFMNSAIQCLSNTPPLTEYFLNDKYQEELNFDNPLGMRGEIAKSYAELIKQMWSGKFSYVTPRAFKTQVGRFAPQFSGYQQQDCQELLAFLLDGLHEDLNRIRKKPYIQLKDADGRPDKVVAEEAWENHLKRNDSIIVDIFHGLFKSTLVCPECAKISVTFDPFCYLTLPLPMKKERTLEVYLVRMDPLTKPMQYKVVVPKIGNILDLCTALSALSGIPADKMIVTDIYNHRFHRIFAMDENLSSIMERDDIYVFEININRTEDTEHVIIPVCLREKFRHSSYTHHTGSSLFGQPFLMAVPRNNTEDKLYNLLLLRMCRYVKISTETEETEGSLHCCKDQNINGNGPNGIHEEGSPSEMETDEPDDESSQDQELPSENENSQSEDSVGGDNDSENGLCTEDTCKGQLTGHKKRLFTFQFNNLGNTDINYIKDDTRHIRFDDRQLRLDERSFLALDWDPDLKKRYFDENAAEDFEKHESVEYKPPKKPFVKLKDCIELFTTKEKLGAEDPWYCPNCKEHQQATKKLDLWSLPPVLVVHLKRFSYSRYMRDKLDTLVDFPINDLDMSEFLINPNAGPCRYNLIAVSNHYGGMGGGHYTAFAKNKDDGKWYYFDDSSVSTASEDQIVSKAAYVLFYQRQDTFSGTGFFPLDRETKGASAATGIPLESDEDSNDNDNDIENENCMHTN
Summary of the method: as §1

USP16 = USP16 (UniProt Q9Y5T5)
Summary of the method: as §1

Measured: log2 ratio of Biotin-Ahx-Ub-VS probe labelling

Sequence of USP10 (Q14694 whole entry): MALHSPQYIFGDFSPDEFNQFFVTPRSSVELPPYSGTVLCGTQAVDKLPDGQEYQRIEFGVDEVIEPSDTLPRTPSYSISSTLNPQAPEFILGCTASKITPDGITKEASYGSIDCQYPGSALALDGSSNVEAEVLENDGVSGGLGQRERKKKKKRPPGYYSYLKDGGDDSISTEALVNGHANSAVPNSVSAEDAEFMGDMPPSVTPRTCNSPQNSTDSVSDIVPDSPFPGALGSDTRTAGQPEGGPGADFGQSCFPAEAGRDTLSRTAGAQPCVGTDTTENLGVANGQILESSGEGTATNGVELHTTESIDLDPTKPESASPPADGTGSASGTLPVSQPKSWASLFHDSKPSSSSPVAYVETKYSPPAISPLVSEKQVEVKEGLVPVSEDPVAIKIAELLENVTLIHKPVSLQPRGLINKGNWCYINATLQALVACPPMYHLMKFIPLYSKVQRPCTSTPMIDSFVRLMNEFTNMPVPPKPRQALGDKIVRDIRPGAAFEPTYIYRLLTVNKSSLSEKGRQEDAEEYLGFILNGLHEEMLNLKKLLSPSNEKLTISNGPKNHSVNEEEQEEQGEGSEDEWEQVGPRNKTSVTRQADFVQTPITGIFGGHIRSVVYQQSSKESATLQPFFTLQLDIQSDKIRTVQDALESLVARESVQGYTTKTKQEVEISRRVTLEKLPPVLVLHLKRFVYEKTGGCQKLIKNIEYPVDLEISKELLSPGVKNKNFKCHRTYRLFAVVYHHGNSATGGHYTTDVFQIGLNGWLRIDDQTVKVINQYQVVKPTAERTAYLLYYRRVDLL
Sequence of USP16 (Q9Y5T5 whole entry, looked up): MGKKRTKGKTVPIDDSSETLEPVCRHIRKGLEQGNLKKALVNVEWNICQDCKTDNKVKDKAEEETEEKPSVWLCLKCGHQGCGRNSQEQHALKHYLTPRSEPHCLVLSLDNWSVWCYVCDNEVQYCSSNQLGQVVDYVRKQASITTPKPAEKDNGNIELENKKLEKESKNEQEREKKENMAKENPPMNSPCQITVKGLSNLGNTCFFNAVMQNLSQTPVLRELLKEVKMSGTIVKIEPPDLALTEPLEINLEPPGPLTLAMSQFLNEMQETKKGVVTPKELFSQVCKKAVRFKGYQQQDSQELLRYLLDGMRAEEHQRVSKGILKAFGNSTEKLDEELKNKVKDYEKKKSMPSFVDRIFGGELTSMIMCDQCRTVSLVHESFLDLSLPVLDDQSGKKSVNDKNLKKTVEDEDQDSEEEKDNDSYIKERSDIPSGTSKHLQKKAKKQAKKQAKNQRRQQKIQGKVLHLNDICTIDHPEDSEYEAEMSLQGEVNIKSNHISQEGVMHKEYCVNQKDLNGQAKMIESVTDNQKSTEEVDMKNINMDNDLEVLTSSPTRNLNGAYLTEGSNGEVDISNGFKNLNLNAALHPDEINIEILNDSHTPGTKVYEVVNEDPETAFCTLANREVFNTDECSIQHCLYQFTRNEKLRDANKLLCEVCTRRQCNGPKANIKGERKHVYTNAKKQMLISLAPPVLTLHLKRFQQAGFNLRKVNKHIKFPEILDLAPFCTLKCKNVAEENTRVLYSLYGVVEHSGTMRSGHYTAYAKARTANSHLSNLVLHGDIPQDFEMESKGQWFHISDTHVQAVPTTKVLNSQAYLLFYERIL
Sequence of UCHL1 (P09936 whole entry, looked up): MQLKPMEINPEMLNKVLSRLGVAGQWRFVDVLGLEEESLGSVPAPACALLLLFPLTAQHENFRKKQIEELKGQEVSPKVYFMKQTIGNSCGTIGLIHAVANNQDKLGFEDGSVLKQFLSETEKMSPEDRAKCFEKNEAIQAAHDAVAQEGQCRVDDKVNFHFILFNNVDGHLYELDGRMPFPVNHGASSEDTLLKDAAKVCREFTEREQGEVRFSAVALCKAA

O=C(CCl)N1CCN(c2nc3ccccc3o2)CC1
inactive: OTUD6B -0.147 | OTUD7B -0.25 | PRPF8 0.299 | PSMD7 -0.247 | UCHL3 -0.125 | UCHL5 -0.319 | USP10 -0.131 | USP15 -0.407 | USP16 -0.379
active: UCHL1 -1.49
